Results filed as inconclusive are left out. Where a structure was tested more than once in an assay, its records may differ in their call. The source made the active and inactive calls. The calls were made as follows, unless noted: active = hit-call score of the fitted dose curve at least 0.9, where 1 is the maximum; inconclusive = response in the unintended direction; inactive = score below 0.9.
Legend:
[1] = target: X-box-binding protein 1 (Homo sapiens) (UniProt P17861); test: ATG_Xbp1_CIS: Attagene CIS-FACTORIAL HepG2 Assay for human X-box Binding Protein 1 (XBP1) (AID 2282972; active = hit-call score of the fitted dose curve at least 0.9, where 1 is the maximum; inactive = score below 0.9); settings: HepG2 XBP1 cis-element reporter, Attagene multiplex; actives raise or lower the signal
Sequence of X-box-binding protein 1 (Homo sapiens) (P17861 whole entry, looked up): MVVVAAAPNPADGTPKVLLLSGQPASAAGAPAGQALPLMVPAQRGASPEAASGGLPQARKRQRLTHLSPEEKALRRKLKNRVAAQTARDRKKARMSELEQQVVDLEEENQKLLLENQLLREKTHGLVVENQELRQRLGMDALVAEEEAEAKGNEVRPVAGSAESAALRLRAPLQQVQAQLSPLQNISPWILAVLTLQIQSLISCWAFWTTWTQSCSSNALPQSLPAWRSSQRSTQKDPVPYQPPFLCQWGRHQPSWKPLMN
How it was run: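 Multiplexed cis-reporter readout in transfected HepG2 liver cells. Exposure lasted 24 hours. Activity in either direction was fitted against DMSO as negative control and baseline.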

[2] = ATG_M_19_TRANS: Attagene TRANS-FACTORIAL HepG2 Assay for M19 Transcription Factor (Internal Marker) (AID 2282974); settings: HepG2 Attagene TRANS-FACTORIAL M19 internal marker reporter
How it was run: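 Cells: human HepG2, transiently transfected with multiplexed reporter transcription units. Exposure: 24 h. Detection: RT-PCR of reporter mRNA with capillary electrophoresis. Analysis: gain-of-signal vs DMSO.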

[3] = ATG_GAL4_TRANS: Attagene TRANS-FACTORIAL HepG2 Assay for GAL4 (Internal Marker) (AID 2282976); settings: HepG2 Attagene TRANS GAL4 internal marker reporter
How it was run: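 Liver HepG2 line bearing multiplexed GAL4-UAS reporter constructs; 24 h chemical treatment. Transcripts were quantified as fluorescent fragments on capillary electrophoresis after RT-PCR and HpaI cut, with activity fitted upward from DMSO.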

[4] = target: Bile acid receptor (Homo sapiens) (UniProt Q96RI1); test: ATG_FXR_TRANS: Attagene TRANS-FACTORIAL HepG2 Assay for Farnesoid X Receptor (FXR) (AID 2282979); settings: HepG2 Attagene TRANS FXR-GAL4 reporter transcription;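 also: hits raise reporter mRNA above DMSO so AC50 marks FXR activation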
Sequence of Bile acid receptor (Homo sapiens) (Q96RI1 whole entry, looked up, the tested form may be a part): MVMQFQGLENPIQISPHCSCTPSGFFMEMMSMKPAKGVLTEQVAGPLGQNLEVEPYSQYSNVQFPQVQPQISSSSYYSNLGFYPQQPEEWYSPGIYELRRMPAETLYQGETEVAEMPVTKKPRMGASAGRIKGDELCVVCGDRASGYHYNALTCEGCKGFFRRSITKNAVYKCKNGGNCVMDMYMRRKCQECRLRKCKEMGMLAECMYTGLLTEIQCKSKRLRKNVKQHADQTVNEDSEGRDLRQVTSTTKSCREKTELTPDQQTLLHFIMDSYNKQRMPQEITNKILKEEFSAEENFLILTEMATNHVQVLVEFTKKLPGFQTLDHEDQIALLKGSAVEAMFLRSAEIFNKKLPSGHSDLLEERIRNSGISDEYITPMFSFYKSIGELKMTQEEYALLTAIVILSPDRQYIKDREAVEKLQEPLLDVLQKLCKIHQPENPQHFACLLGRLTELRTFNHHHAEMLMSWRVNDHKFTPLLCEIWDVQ
How it was run: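 After 24 h chemical treatment of transfected HepG2 cells, GAL4-UAS reporter transcripts driven by an exogenous FXR-GAL4 fusion were measured by RT-PCR and capillary electrophoresis. Increases over DMSO were fitted.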

[5] = target: Glucocorticoid receptor (Homo sapiens) (UniProt P04150); test: ATG_GR_TRANS: Attagene TRANS-FACTORIAL HepG2 Assay for human Glucocorticoid Receptor (GR) (AID 2282978); settings: HepG2 Attagene TRANS GR reporter, mRNA transcription;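 also: activators score as hits since higher reporter transcript over DMSO is fitted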
Sequence of Glucocorticoid receptor (Homo sapiens) (P04150 whole entry, looked up, the tested form may be a part): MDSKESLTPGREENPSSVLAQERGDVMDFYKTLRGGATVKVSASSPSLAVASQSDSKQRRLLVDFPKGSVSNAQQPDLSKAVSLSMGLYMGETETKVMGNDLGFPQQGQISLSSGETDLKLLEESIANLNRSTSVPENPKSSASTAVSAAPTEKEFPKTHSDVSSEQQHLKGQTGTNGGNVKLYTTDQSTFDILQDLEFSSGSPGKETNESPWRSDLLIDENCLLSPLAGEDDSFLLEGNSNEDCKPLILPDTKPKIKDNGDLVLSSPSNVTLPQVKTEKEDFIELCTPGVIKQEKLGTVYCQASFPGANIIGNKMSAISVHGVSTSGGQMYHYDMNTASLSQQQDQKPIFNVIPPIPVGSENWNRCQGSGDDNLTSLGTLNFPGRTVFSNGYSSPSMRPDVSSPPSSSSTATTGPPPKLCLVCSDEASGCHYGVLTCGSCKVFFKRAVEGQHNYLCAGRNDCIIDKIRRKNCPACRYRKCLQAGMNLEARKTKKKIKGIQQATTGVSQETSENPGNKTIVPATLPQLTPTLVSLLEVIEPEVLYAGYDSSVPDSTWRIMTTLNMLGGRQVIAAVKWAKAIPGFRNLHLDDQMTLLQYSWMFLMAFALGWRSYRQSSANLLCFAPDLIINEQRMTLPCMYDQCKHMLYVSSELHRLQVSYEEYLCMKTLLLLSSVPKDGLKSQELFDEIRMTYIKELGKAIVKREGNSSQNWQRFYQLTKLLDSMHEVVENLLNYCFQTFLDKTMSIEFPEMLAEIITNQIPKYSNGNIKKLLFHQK
How it was run: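 In this trans-factorial format, exogenous NR-GAL4 chimeric proteins in transfected HepG2 cells regulate GAL4-UAS reporter transcription. After 24 h treatment, reporter mRNA induction relative to DMSO is read by RT-PCR and capillary electrophoresis.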

[6] = target: Oxysterols receptor LXR-alpha (Homo sapiens) (UniProt Q13133); test: ATG_LXRa_TRANS: Attagene TRANS-FACTORIAL HepG2 Assay for human Liver X Receptor alpha (LXRa) (AID 2282980); settings: HepG2 Attagene TRANS reporter, LXRa transactivation
Sequence of Oxysterols receptor LXR-alpha (Homo sapiens) (Q13133 whole entry, looked up, the tested form may be a part): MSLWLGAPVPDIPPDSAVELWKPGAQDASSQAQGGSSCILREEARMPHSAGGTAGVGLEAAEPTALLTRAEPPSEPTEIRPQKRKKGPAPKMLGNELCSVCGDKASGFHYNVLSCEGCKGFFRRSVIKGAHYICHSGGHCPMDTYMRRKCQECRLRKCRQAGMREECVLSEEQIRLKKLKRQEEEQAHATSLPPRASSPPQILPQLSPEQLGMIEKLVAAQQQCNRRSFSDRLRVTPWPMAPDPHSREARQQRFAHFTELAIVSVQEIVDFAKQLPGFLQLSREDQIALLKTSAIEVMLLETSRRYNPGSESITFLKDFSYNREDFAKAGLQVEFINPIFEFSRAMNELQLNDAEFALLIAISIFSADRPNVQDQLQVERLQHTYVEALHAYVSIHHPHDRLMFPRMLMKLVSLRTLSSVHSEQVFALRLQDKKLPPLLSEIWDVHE
How it was run: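 In this multiplexed TRANS system, compounds act on HepG2 cells carrying GAL4-UAS reporter units and a receptor-GAL4 fusion for 24 h. Induced reporter RNA is amplified, fluorescently labelled and sized by capillary electrophoresis, with DMSO as baseline.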

[7] = target: Steroid hormone receptor ERR1 (Homo sapiens) (UniProt P11474); test: ATG_ERRa_TRANS: Attagene TRANS-FACTORIAL HepG2 Assay for human Estrogen-Related Receptor alpha (ERRa) (AID 2282971); settings: HepG2 Attagene TRANS reporter, ERRa transactivation
Sequence of Steroid hormone receptor ERR1 (Homo sapiens) (P11474 whole entry, looked up, the tested form may be a part): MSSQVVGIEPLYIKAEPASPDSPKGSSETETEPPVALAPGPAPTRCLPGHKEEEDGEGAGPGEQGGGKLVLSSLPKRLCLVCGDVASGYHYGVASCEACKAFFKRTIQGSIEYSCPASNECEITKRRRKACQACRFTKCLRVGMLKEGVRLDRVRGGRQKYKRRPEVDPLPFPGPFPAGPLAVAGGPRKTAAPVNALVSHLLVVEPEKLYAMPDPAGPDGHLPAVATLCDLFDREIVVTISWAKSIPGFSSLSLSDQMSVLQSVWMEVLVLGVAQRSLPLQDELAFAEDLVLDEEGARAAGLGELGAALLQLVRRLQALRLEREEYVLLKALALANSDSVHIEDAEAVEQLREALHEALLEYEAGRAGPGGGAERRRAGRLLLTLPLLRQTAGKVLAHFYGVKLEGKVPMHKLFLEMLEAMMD
How it was run: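 Signal gain relative to DMSO for an ERRa-Gal4 chimeric receptor, read as reporter mRNA by RT-PCR/capillary electrophoresis. Human HepG2 liver cells, transient multiplex reporter transfection, 24 h chemical exposure.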

[8] = target: Estrogen-related receptor gamma (Homo sapiens) (UniProt P62508); test: ATG_ERRg_TRANS: Attagene TRANS-FACTORIAL HepG2 Assay for human Estrogen-Related Receptor gamma (ERRg) (AID 2282977); settings: HepG2 Attagene TRANS reporter, ERRg transactivation;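 also: hits increase reporter signal over DMSO so potencies reflect activators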
Sequence of Estrogen-related receptor gamma (Homo sapiens) (P62508 whole entry, looked up, the tested form may be a part): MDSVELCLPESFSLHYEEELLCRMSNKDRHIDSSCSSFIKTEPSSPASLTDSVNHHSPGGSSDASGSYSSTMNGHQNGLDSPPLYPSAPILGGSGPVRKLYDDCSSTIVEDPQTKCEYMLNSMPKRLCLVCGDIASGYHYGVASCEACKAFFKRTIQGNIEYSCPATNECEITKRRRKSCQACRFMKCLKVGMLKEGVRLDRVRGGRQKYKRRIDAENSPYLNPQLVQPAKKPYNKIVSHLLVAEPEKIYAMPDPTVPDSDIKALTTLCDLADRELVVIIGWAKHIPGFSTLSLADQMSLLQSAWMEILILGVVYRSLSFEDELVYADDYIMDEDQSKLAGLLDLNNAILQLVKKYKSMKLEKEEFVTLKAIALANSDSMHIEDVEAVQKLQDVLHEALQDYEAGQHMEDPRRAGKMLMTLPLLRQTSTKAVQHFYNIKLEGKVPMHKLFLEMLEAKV
How it was run: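 Induction of reporter transcripts through a chimeric NR-Gal4 protein is quantified in transfected human HepG2 liver cells after 24 h chemical exposure, using RT-PCR with capillary electrophoresis detection and DMSO as baseline.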

[9] = target: Estrogen receptor (Homo sapiens) (UniProt P03372); test: ATG_ERa_TRANS: Attagene TRANS-FACTORIAL HepG2 Assay for human Estrogen Receptor alpha (ERa) (AID 2282970); settings: HepG2 Attagene TRANS ERa GAL4 reporter, mRNA
Sequence of Estrogen receptor (Homo sapiens) (P03372 whole entry, looked up, the tested form may be a part): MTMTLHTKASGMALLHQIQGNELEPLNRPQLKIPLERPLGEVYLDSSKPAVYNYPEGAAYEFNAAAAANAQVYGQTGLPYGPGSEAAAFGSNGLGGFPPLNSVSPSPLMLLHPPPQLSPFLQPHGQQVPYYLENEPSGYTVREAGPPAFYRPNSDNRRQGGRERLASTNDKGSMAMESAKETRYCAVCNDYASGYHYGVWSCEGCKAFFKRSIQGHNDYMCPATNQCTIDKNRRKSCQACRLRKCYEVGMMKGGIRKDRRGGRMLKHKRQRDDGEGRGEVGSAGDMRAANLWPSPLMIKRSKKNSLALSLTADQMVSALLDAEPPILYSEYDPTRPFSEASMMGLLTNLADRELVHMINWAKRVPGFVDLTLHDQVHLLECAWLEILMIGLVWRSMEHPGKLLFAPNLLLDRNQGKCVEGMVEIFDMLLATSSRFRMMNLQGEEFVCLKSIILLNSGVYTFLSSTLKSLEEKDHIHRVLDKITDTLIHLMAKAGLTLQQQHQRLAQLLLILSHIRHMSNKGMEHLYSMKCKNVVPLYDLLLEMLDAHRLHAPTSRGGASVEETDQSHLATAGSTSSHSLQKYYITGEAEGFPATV
How it was run: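 Signal derives from fluorescence of labelled reporter PCR fragments separated by capillary electrophoresis. HepG2 cells transiently carrying multiple GAL4-UAS reporter units were treated 24 hours, and induction above DMSO baseline was fitted as activity.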

Measured: AC50

c1ccc2c(c1)CCC2
inactive: [1] | [2] | [3] | [4]

CC(O)COc1ccccc1 (centres undefined)
inactive: [1] | [2] | [5] | [4] | [6]

CC(C)c1c(C(=O)Nc2ccccc2)c(-c2ccccc2)c(-c2ccc(F)cc2)n1CC[C@@H](O)C[C@@H](O)CC(=O)O
inactive: [1] | [2] | [3]

NC(C(F)(F)F)C(F)(F)F
inactive: [7] | [1]

CCCCCCCCCCCCCCC
inactive: [1] | [2] | [3] | [5]

CC(=O)Nc1ccc(O)cc1
inactive: [1]

CS(=O)(=O)c1ccc([C@@H](CC2CCCC2)C(=O)Nc2cnccn2)cc1Cl
inactive: [8]

CNNCc1ccc(C(=O)NC(C)C)cc1
inactive: [1] | [2] | [5]

CCCCCCCCCCCC
inactive: [1] | [2] | [3] | [5]

O=S(=O)(O)c1ccccc1
inactive: [1] | [3] | [8] | [5] | [4]

NS(=O)(=O)O
inactive: [2] | [3] | [6]

CCO[Si](C)(C)OCC
inactive: [1] | [2] | [3] | [8] | [5]

OCCN1CN(CCO)CN(CCO)C1
active: [1] 164 µM
inactive: [2] | [3] | [5] | [4] | [6]

O=C(c1ccccc1)c1ccccc1
inactive: [1] | [2] | [3] | [5] | [4]

Cn1sccc1=O
inactive: [7] | [2] | [5]

C[C@]12CC[C@@H]3c4ccc(O)cc4CC[C@H]3[C@@H]1C[C@@H](O)[C@@H]2O
inactive: [1] | [2] | [3] | [5] | [6]

CCCCCCCCCCCC(=O)O
inactive: [1] | [2] | [3] | [6]
active: [1] 87 µM

Cc1[nH]nc2c1N=C(c1ccccc1Cl)c1cc([N+](=O)[O-])ccc1N2
inactive: [1] | [2] | [4] | [6]

CCC1CO1 (centres undefined)
inactive: [1] | [3] | [5] | [4]

NNC(=O)CCCCC(=O)NN
inactive: [7] | [1] | [2] | [3] | [4]

O=C1NS(=O)(=O)c2ccccc21
inactive: [1] | [2] | [3] | [6]

CCCCCCCCCCCCCC[n+]1ccccc1
active: [8] 189 µM
inactive: [7] | [1] | [2] | [5] | [4] | [6]

OCC(CO)(CBr)CBr
inactive: [1] | [2] | [8] | [5] | [4] | [6]

O=S(=O)(c1ccc(OCc2ccccc2)cc1)c1ccccc1O
inactive: [9] | [5] | [4]

O=C1OC(=O)C(F)(F)C1(F)F
inactive: [7] | [1] | [2] | [3] | [5] | [4] | [6]

O=C(CCCN1CCC(O)(c2ccc(Cl)cc2)CC1)c1ccc(F)cc1
active: [1] 50.3 µM
inactive: [2]

CCCCC(CC)C(=O)O (centres undefined)
inactive: [1] | [2] | [3] | [6]

CCCCC=O
inactive: [1] | [3] | [5] | [4]

COC(=O)C(F)(F)C(F)(F)C(F)(F)C(F)(F)C(F)(F)F
inactive: [7] | [1] | [2]

O=C(NO)c1ccccc1
inactive: [7] | [1] | [2] | [3] | [8] | [5] | [4]
